“And” between values parts separate entries of the source, which are not always exact repeats. Equal values may be shown once. This is part of a sample that, as a whole, favours compounds with a hit. Of some 79,000 tested, about 15% had one in any assay. Some compounds were tested as several samples or in several runs, with calls that do not always agree. The source made the active and inactive calls. No stated cut-off is given here; in the data, active means growth inhibition above about 70%; inactive means the rest.
Experiments:
[1] = NCI Yeast Anticancer Drug Screen. Data for the rad50 strain (AID 155);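 further: 0% = growth of vehicle-only cultures of the same strain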; conditions: S. cerevisiae rad50 strain growth inhibition, stronger effect = higher value
In short: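 Relative growth inhibition (compound vs vehicle) was measured in yeast with a defined repair-gene alteration.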

[2] = NCI Yeast Anticancer Drug Screen. Data for the mec2-1 strain (AID 157); conditions: S. cerevisiae mec2-1 strain, stronger effect = higher value
In short: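 Strain: mec2-1 (DNA repair/cell cycle alteration). Compound exposure, then growth measured; inhibition expressed relative to vehicle.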

[3] = NCI Yeast Anticancer Drug Screen. Data for the sgs1 mgt1 strain (AID 161);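 further: 0% = growth of cultures given vehicle only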; conditions: S. cerevisiae sgs1 mgt1 strain, stronger effect = higher value
In short: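 Read-out: growth inhibition vs vehicle controls. Cells: mutant yeast strain deficient in DNA damage repair.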

[4] = NCI Yeast Anticancer Drug Screen. Data for the cln2 rad14 strain (AID 165);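 further: 0% = growth equal to vehicle treated cultures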; conditions: S. cerevisiae cln2 rad14 strain, stronger effect = higher value
In short: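 Compounds are applied to the cln2 rad14 yeast strain, and growth is then compared with that of vehicle-treated cultures to give inhibition.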

[5] = NCI Yeast Anticancer Drug Screen. Data for the bub3 strain (AID 167); conditions: S. cerevisiae bub3 mutant strain, stronger effect = higher value
In short: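 Screening used yeast with an engineered genetic alteration affecting cell cycle control. Compound-exposed cultures were compared with vehicle cultures, and reduced growth was taken as inhibition.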

[6] = NCI Yeast Anticancer Drug Screen. Data for the mlh1 rad18 strain (AID 175); conditions: S. cerevisiae mlh1 rad18 strain growth inhibition, stronger effect = higher value
In short: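 Read-out is yeast growth inhibition, calculated against vehicle-only controls. The compound was applied to a strain engineered with DNA damage repair alterations.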

[7] = at 5.0 µM (retest, dose inferred, filed as 0.5)
[8] = at 50.0 µM (retest, dose inferred, filed as 5.0)

Measured: growth inhibition

Nc1nnc(/C=C/c2ccccc2)o1
inactive: [1]; [7] 2% | [1]; [8] -22% | [1]; at 50.0 µM 19.5% | [2]; [7] 8% | [2]; [8] -21% | [2]; at 50.0 µM -21.6% | [3]; [7] -8% | [3]; [8] -9% | [3]; at 50.0 µM -4.6% | [4]; [7] 1% | [4]; [8] -4% | [4]; at 50.0 µM 42.2% | [5]; [7] 1% | [5]; [8] -4% | [5]; at 50.0 µM -1.9% | [6]; [7] 7% | [6]; [8] 21% | [6]; at 50.0 µM -10.2%

Oc1ccc(/C=N/NC(=S)NN2CCOCC2)nc1
active: [1]; [8] 96% | [1]; at 50.0 µM 87% | [2]; [8] 95% | [2]; at 50.0 µM 90.1% | [3]; [8] 95% | [3]; at 50.0 µM 89% | [4]; [8] 91% | [4]; at 50.0 µM 80.8% | [5]; [8] 93% | [5]; at 50.0 µM 88.5% | [6]; [8] 95% | [6]; at 50.0 µM 87.8%
inactive: [1]; [7] 38% | [2]; [7] 36% | [3]; [7] 42% | [4]; [7] 20% | [5]; [7] 46% | [6]; [7] 42%

Fc1ccc(NC(=S)SCc2ccc3c(c2)OCO3)cc1
active: [1]; [8] 98% | [1]; at 50.0 µM 99% | [2]; [8] 99% | [2]; at 50.0 µM 98.5% | [3]; [8] 99% | [3]; at 50.0 µM 99.5% | [4]; [8] 95% | [4]; at 50.0 µM 98.5% | [5]; [8] 97% | [5]; at 50.0 µM 98.9% | [6]; [8] 95% | [6]; at 50.0 µM 99.3%
inactive: [1]; [7] 3% | [2]; [7] 1% | [3]; [7] 3% | [4]; [7] -13% | [5]; [7] -8% | [6]; [7] -4%

CNC(=O)OCCN1c2ccccc2Sc2ccccc21
inactive: [1]; [7] -22% | [2]; [7] -9% | [2]; [8] 68% | [3]; [7] 8% | [4]; [7] -1% | [5]; [7] 0% | [6]; [7] -9%
active: [1]; [8] 93% | [1]; at 50.0 µM 89.5% | [2]; at 50.0 µM 92% | [3]; [8] 91% | [3]; at 50.0 µM 93.3% | [4]; [8] 82% | [4]; at 50.0 µM 90.3% | [5]; [8] 95% | [5]; at 50.0 µM 92% | [6]; [8] 92% | [6]; at 50.0 µM 91.5%

O=[N+]([O-])c1ccc(N/N=C/CC(O)(C(F)(F)F)C(F)(F)F)c([N+](=O)[O-])c1
inactive: [1]; [7] 0% | [2]; [7] -1% | [3]; [7] -1% | [4]; [7] 25% | [5]; [7] 13% | [6]; [7] 3%
active: [1]; [8] 98% | [1]; at 50.0 µM 88.6% | [2]; [8] 98% | [2]; at 50.0 µM 91.5% | [3]; [8] 97% | [3]; at 50.0 µM 91.8% | [4]; [8] 98% | [4]; at 50.0 µM 88% | [5]; [8] 98% | [5]; at 50.0 µM 86.4% | [6]; [8] 98% | [6]; at 50.0 µM 89.9%

O=C(CCC(=O)OCCOc1ccccc1)OCCOc1ccccc1
inactive: [1]; [7] 10% | [1]; [8] -1% | [1]; at 50.0 µM -3.5% | [2]; [7] -16% | [2]; [8] -13% | [2]; at 50.0 µM -4.7% | [3]; [7] 17% | [3]; [8] 3% | [3]; at 50.0 µM -6.4% | [4]; [7] 7% | [4]; [8] 20% | [4]; at 50.0 µM 21.6% | [5]; [7] 1% | [5]; [8] 7% | [5]; at 50.0 µM -4% | [6]; [7] 6% | [6]; [8] 30% | [6]; at 50.0 µM -1.75%

Clc1nc2nc(Cl)c(Cl)n2nc1Cl
inactive: [1]; [7] -4% | [1]; [8] -5% | [2]; [7] -3% | [2]; [8] -7% | [3]; [7] -2% | [3]; [8] -11% | [4]; [7] 4% | [4]; [8] -1% | [5]; [7] -5% | [5]; [8] -8% | [6]; [7] -8% | [6]; [8] -4%
active: [1]; at 50.0 µM 98.5% | [2]; at 50.0 µM 99.7% | [3]; at 50.0 µM 99.5% | [4]; at 50.0 µM 98.8% | [5]; at 50.0 µM 99.3% | [6]; at 50.0 µM 99.5%

COc1cc(O)ccc1C(=S)SC
active: [1]; [8] 78% | [1]; at 50.0 µM 85% | [6]; [8] 87%
inactive: [1]; [7] 6% | [2]; [7] 1% | [2]; [8] 18% | [2]; at 50.0 µM 29.6% | [3]; [7] 5% | [3]; [8] 66% | [3]; at 50.0 µM 42.5% | [4]; [7] 0% | [4]; [8] 29% | [4]; at 50.0 µM 9% | [5]; [7] -5% | [5]; [8] 33% | [5]; at 50.0 µM -6.9% | [6]; [7] 12% | [6]; at 50.0 µM 30.9%

Cc1c2cc[n+](C)cc2c(C)c2c1[nH]c1ccccc12
75.7% (active) and -25% (inactive): [3]; at 50.0 µM
inactive: [1]; [7] 28% | [1]; [8] 68% | [1]; at 50.0 µM 27.5% and 40.4% | [2]; [7] 18% | [2]; [8] 22% | [2]; at 50.0 µM 29.2% and -21.1% | [3]; [7] 28% | [3]; [8] 36% | [4]; [7] 27% | [4]; [8] 32% | [4]; at 50.0 µM 23.8% and 2.8% | [5]; [7] 12% | [5]; [8] 31% | [5]; at 50.0 µM 62.8% and -38.5% | [6]; [7] 16% | [6]; [8] 39% | [6]; at 50.0 µM 54.5% and 26.9%

Cc1c(Cl)cccc1NC(=O)CC1Sc2ccccc2NC1=O (stereo not given)
active: [1]; [8] 83% | [5]; [8] 83% | [6]; [8] 77%
inactive: [1]; [7] 23% | [1]; at 50.0 µM -1.35% and 51.1% | [2]; [7] -7% | [2]; [8] 52% | [2]; at 50.0 µM -6.7% and 44.2% | [3]; [7] 2% | [3]; [8] 38% | [3]; at 50.0 µM -22.2% and 55% | [4]; [7] 8% | [4]; [8] 49% | [4]; at 50.0 µM -1.1% and 27.8% | [5]; [7] 4% | [5]; at 50.0 µM 1.6% and 49.8% | [6]; [7] -1%
6.5% (inactive) and 83% (active): [6]; at 50.0 µM

Nc1ccc2cc3ccc(N)cc3nc2c1
15.5% (inactive) and 77% (active): [6]; at 50.0 µM
38.1% (inactive) and 73.2% (active): [1]; at 50.0 µM
active: [1]; [8] 86%
inactive: [1]; [7] 21% | [2]; [7] 9% | [2]; [8] 31% | [2]; at 50.0 µM 32.5% and 54.3% | [3]; [7] 11% | [3]; [8] 37% | [3]; at 50.0 µM 3.15% and 35% | [4]; [7] 12% | [4]; [8] 11% | [4]; at 50.0 µM 9.45% and 69.2% | [5]; [7] 6% | [5]; [8] 20% | [5]; at 50.0 µM 19.8% and 36.3% | [6]; [7] 9% | [6]; [8] 51%

O=C1C=CC(=O)C(c2ccc3ccccc3c2)=C1
active: [1]; [7] 90% | [1]; [8] 98% | [1]; at 50.0 µM 99% | [2]; [7] 96% | [2]; [8] 99% | [2]; at 50.0 µM 99.1% | [3]; [7] 85% | [3]; [8] 99% | [3]; at 50.0 µM 99.2% | [4]; [7] 73% | [4]; [8] 98% | [4]; at 50.0 µM 98.8% | [5]; [7] 91% | [5]; [8] 97% | [5]; at 50.0 µM 99% | [6]; [7] 97% | [6]; [8] 99% | [6]; at 50.0 µM 99%

CCN(C(=O)C(Cl)Cl)C(Cc1ccccc1)c1ccccc1 (stereo not given)
active: [1]; at 50.0 µM 91.5% | [2]; at 50.0 µM 96.3% | [3]; [8] 80% | [3]; at 50.0 µM 93.8% | [4]; [8] 74% | [4]; at 50.0 µM 86.8% | [5]; at 50.0 µM 86.8% | [6]; [8] 72% | [6]; at 50.0 µM 86%
inactive: [1]; [7] -1% | [1]; [8] 58% | [2]; [7] -1% | [2]; [8] 61% | [3]; [7] -1% | [4]; [7] -4% | [5]; [7] 10% | [5]; [8] 61% | [6]; [7] 2%

CCC(=O)OCOc1ccc(/C=C2\CCC(CN(C)C)C2=O)cc1 (stereo not given)
active: [1]; at 50.0 µM 93.3% | [2]; at 50.0 µM 92.6% | [3]; [8] 88% | [3]; at 50.0 µM 92.5% | [4]; at 50.0 µM 90.9% | [5]; [8] 98% | [5]; at 50.0 µM 84.5% | [6]; at 50.0 µM 90.8%
inactive: [1]; [7] 30% | [1]; [8] 53% | [2]; [7] 23% | [2]; [8] 66% | [3]; [7] 40% | [4]; [7] 29% | [4]; [8] 34% | [5]; [7] 36% | [6]; [7] 33% | [6]; [8] 66%

CC(C)(C)OC(=O)NOc1ccc([N+](=O)[O-])cc1[N+](=O)[O-]
active: [1]; [8] 99% | [1]; at 50.0 µM 98.7% and 99.5% | [2]; [8] 100% | [2]; at 50.0 µM 99.5% and 99.7% | [3]; [8] 100% | [3]; at 50.0 µM 99.5% | [4]; [8] 99% | [4]; at 50.0 µM 97.2% and 99.5% | [5]; [8] 99% | [5]; at 50.0 µM 99.2% and 99.5% | [6]; [8] 97% | [6]; at 50.0 µM 99.2% and 99.7%
inactive: [1]; [7] 22% | [2]; [7] 4% | [3]; [7] 38% | [4]; [7] 8% | [5]; [7] 9% | [6]; [7] 68%
